Where “and” joins values, the source holds several entries; their conditions need not be identical. Identical values can stand only once. Results filed as inconclusive are left out. A number with no mark means an inactive call. Calls of active or inactive are those of the source. Unless noted, calls follow the shape of the full dose curve.
test system: not listed separately; test: qHTS assay to identify small molecule agonists of the estrogen related receptor signaling pathway with the pleiotropic PPARgamma coactivator (PGC) from Tox21 10K library (AID 1224842; active = well fitted activation curve with a large enough effect in the repeat runs; also: nearly all actives have a fitted effect of over 15% in size); conditions: PGC/ERR reporter cell line, luciferase ONE-Glo, 18 h; series mostly up to 92.4 µM; activation: at the top concentration
How it was run: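 PGC/ERR reporter cell line, 2,000 cells per well, incubated 6 h at 37 C before 23 nL compound in DMSO was added. After 18 h at 37 C, One-Glo luminescence read following 30 min at room temperature.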
% is scaled to controls: 0 for no effect and ±100 for the full control effect.

Question: Which “activation” value does the source give for CNC(=O)O/N=C(\C)C(C)S(C)(=O)=O (configuration not stated) here?
Answer: Its value is -4.42% [at 872 µM].

Question: For CCOC(=O)CCN(SN(C)C(=O)Oc1cccc2c1OC(C)(C)C2)C(C)C, which “activation” value is on record?
Answer: Its value is -28.2%.

Question: With O=c1c2ccccc2c(=O)c2c1cc(Cl)c1[nH]c3c([nH]c12)c(Cl)cc1c(=O)c2ccccc2c(=O)c13 as the compound, how does the “activation” value read?
Answer: Its value is -11.8%.

biological target: Thyrotropin receptor (Homo sapiens) (UniProt P16473); test: qHTS assay to identify small molecule agonists of the thyroid stimulating hormone receptor (TSHR) signaling pathway (AID 1224843); conditions: TSHR-HEK293 cells, cAMP HTRF, agonist mode, 30 min; series mostly up to 92.4 µM; activation: at the top concentration; also: nearly all actives have a fitted effect of over 45% in size; also: potency is read from the fitted curve at half-maximal effect
How it was run: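 Agonist-mode screen: TSHR HEK293 cells received test chemicals for half an hour at room temperature, then HTRF cAMP detection reagents for one hour prior to fluorescence measurement. Each chemical ran as a 15-concentration series, triplicated.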

Sequence of Thyrotropin receptor (Homo sapiens) (P16473 whole entry, looked up): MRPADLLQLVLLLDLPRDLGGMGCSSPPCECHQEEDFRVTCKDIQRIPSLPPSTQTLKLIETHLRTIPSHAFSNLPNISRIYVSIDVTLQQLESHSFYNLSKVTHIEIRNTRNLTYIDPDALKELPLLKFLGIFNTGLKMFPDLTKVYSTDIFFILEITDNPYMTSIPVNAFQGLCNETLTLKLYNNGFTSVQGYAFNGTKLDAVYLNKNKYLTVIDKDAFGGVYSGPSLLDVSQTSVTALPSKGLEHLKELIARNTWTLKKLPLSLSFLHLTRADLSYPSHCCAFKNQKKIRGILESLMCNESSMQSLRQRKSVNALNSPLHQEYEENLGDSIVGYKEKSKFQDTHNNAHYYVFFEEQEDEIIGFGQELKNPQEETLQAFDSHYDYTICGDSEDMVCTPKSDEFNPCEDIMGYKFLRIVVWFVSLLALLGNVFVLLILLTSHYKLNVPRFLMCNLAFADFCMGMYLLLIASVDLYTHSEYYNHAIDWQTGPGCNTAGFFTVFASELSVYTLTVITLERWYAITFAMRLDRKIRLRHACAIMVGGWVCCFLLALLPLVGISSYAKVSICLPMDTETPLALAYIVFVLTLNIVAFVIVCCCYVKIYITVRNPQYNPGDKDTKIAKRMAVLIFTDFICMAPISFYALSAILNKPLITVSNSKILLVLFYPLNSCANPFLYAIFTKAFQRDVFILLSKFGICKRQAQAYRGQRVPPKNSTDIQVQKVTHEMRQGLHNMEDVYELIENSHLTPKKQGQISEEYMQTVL

Question: For CNC(C)(C)Cc1ccccc1, which “activation” value is on record?
Answer: Its value is 16.5% [at 42.5 µM].

Question: For CC(C)N(C(=O)SC/C(Cl)=C/Cl)C(C)C, which Potency is on record?
Answer: The Potency was 17.3 µM (active).

Question: For C[C@]12CC[C@H]3[C@@H](CCC4=CC(=O)CC[C@@H]43)[C@@H]1CC[C@@H]2OC(=O)CCc1ccco1, which “activation” value is on record?
Answer: Its value is 1.58% [at 42.5 µM].

Question: For CNC(=O)O/N=C(\C)C(C)S(C)(=O)=O (configuration not stated), which “activation” value is on record?
Answer: The value was -1.21% [at 872 µM].

Question: With Fc1ccc(C(OCCN2CCN(CCCc3ccccc3)CC2)c2ccc(F)cc2)cc1 as the compound, how does the “activation” value read?
Answer: The value was -2.02% [at 42.5 µM].

Question: For N#CSCc1ccccc1, which “activation” value is on record?
Answer: Its value is -9.68%.

Question: Which “activation” value does the source give for Cc1cccc(Cc2cnc[nH]2)c1C here?
Answer: The value was -0.113% [at 42.5 µM].

Question: Which “activation” value does the source give for CC(=O)C(Cl)C(=O)N(C)C (configuration not stated) here?
Answer: Its value is 14.3%.

Question: For CCOC(=O)CCN(SN(C)C(=O)Oc1cccc2c1OC(C)(C)C2)C(C)C, which “activation” value is on record?
Answer: The value was -4.95%.

Question: With COc1nc(C)nc(NC(=O)NS(=O)(=O)c2ccccc2Cl)n1 as the compound, how does the “activation” value read?
Answer: Its value is -7.44%.

Question: For CC1CCCC1, which “activation” value is on record?
Answer: The value was 0.776%.

Question: Which “activation” value does the source give for COc1ccc2c(c1OC)C(=O)O[C@@H]2[C@H]1c2cc3c(cc2CCN1C)OCO3 here?
Answer: Its value is -2.87%.

Question: Which “activation” value does the source give for CCOC(=O)Cc1ccccc1 here?
Answer: Its value is -5.49%.

Question: With O=c1c2ccccc2c(=O)c2c1cc(Cl)c1[nH]c3c([nH]c12)c(Cl)cc1c(=O)c2ccccc2c(=O)c13 as the compound, how does the “activation” value read?
Answer: The value was 3.52%.

Question: For ClC1=C(Cl)[C@]2(Cl)[C@H]3[C@H]([C@@H]4C=C[C@H]3C4)[C@@]1(Cl)C2(Cl)Cl, which Potency is on record?
Answer: The Potency was 19.3 µM (active) and 13.7 µM (active).

Question: Which “activation” value does the source give for O=Cc1ccccc1 here?
Answer: Its value is 18.5%.

test system: not listed separately; test: qHTS assay to identify small molecule agonists of the hypoxia (HIF-1) signaling pathway - cell viability counter screen (AID 1224844); conditions: HRE-bla ME-180 viability, CellTiter-Glo luminescence, 17 h; series mostly up to 76.8 µM; activity change, negative = cytotoxicity: at the top concentration; also: nearly all actives have a fitted effect of over 50% in size; also: potency is read from the fitted curve at half-maximal effect
How it was run: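 In this counter screen, HRE-bla ME-180 cell viability after 17 hrs of compound exposure at 37C was read by CellTiter-Glo luminescence, multiplexed with the beta-lactamase reporter measurement.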

Question: Which “activity change, negative = cytotoxicity” value does the source give for Brc1ccc(Oc2ccc(Br)cc2Br)c(Br)c1 here?
Answer: Its value is -7.18%.

Question: With CC[C@H](C)[C@H]1O[C@]2(C=C[C@@H]1C)C[C@@H]1C[C@@H](C/C=C(\C)[C@@H](O[C@H]3C[C@H](OC)[C@@H](O[C@H]4C[C@H](OC)[C@@H](NC)[C@H](C)O4)[C@H](C)O3)[C@@H](C)/C=C/C=C3\CO[C@@H]4[C@H](O)C(C)=C[C@@H](C(=O)O1)[C@]34O)O2 as the compound, how does the Potency read?
Answer: The Potency was 21.9 µM (active).

Question: For CSC(=O)c1c(C(F)F)nc(C(F)(F)F)c(C(=O)SC)c1CC(C)C, which “activity change, negative = cytotoxicity” value is on record?
Answer: Its value is -0.42%.

Question: Which “activity change, negative = cytotoxicity” value does the source give for Oc1cc(Cl)cc(Cl)c1 here?
Answer: The value was -21.3%.

Question: With CNC(C)(C)Cc1ccccc1 as the compound, how does the “activity change, negative = cytotoxicity” value read?
Answer: The value was 0.533% [at 35.3 µM].

Question: For CC(C)[C@@H](Nc1ccc(C(F)(F)F)cc1Cl)C(=O)OC(C#N)c1cccc(Oc2ccccc2)c1 (some centres not stated), which “activity change, negative = cytotoxicity” value is on record?
Answer: Its value is 8.83%.

Question: For Cc1ccc([N+](=O)[O-])[c]2c1[O][Hg]2, which Potency is on record?
Answer: Its Potency is 2.13 µM (active).

Question: With CC(C)N(C(=O)SC/C(Cl)=C/Cl)C(C)C as the compound, how does the “activity change, negative = cytotoxicity” value read?
Answer: The value was 0.271%.

Question: Which “activity change, negative = cytotoxicity” value does the source give for C[C@]12CC[C@H]3[C@@H](CCC4=CC(=O)CC[C@@H]43)[C@@H]1CC[C@@H]2OC(=O)CCc1ccco1 here?
Answer: The value was 0.344% [at 35.3 µM].

Question: For CNC(=O)O/N=C(\C)C(C)S(C)(=O)=O (configuration not stated), which “activity change, negative = cytotoxicity” value is on record?
Answer: The value was 3.15% [at 725 µM].

Question: Which “activity change, negative = cytotoxicity” value does the source give for CC1(C)[C@H](/C=C2\CCSC2=O)[C@@H]1C(=O)OCc1coc(Cc2ccccc2)c1 here?
Answer: Its value is 9.96%.

Question: Which Potency does the source give for Fc1ccc(C(OCCN2CCN(CCCc3ccccc3)CC2)c2ccc(F)cc2)cc1 here?
Answer: Its Potency is 16.9 µM (active).

Question: For CN(C)c1ccc(N)cc1, which “activity change, negative = cytotoxicity” value is on record?
Answer: The value was -0.432%.

Question: With CC(C)C(Nc1ccc(C(F)(F)F)cc1Cl)C(=O)OC(C#N)c1cccc(Oc2ccccc2)c1 (configuration not stated) as the compound, how does the “activity change, negative = cytotoxicity” value read?
Answer: The value was 18%.

Question: Which “activity change, negative = cytotoxicity” value does the source give for N#CSCc1ccccc1 here?
Answer: Its value is -4.77%.

Question: For Cc1cccc(Cc2cnc[nH]2)c1C, which “activity change, negative = cytotoxicity” value is on record?
Answer: Its value is 6.88% [at 35.3 µM].

Question: With CN(C)C(=S)SSC(=S)N(C)C as the compound, how does the Potency read?
Answer: Its Potency is 171 nM (active) and 347 nM (active).

Question: For c1csc(-c2ccc(-c3cccs3)s2)c1, which “activity change, negative = cytotoxicity” value is on record?
Answer: The value was 14%.

Question: Which “activity change, negative = cytotoxicity” value does the source give for COP(=S)(NC(C)C)Oc1ccc(C)cc1[N+](=O)[O-] (configuration not stated) here?
Answer: The value was 1.97%.

Question: With CCC1(CC)C(=O)N=C(O)NC1=O as the compound, how does the “activity change, negative = cytotoxicity” value read?
Answer: Its value is -2.81%.

Question: For CC(=O)C(Cl)C(=O)N(C)C (configuration not stated), which Potency is on record?
Answer: Its Potency is 43.6 µM (active).

Question: For CCOC(=O)CCN(SN(C)C(=O)Oc1cccc2c1OC(C)(C)C2)C(C)C, which “activity change, negative = cytotoxicity” value is on record?
Answer: The value was -14.8%.

Question: For COc1nc(C)nc(NC(=O)NS(=O)(=O)c2ccccc2Cl)n1, which “activity change, negative = cytotoxicity” value is on record?
Answer: Its value is 2.09%.

Question: With c1ccc2nc(N3CCNCC3)ccc2c1 as the compound, how does the “activity change, negative = cytotoxicity” value read?
Answer: The value was 1.44% [at 35.3 µM].

Question: With CCCCC(CC)COC(=O)OOC(C)(C)C (configuration not stated) as the compound, how does the “activity change, negative = cytotoxicity” value read?
Answer: The value was 0.143%.

Question: With CCOP(=S)(OCC)Oc1cc(C)nc(N(CC)CC)n1 as the compound, how does the “activity change, negative = cytotoxicity” value read?
Answer: Its value is 6.89%.

Question: Which “activity change, negative = cytotoxicity” value does the source give for CC1CCCC1 here?
Answer: Its value is -23.1%.

Question: For COc1ccc2c(c1OC)C(=O)O[C@@H]2[C@H]1c2cc3c(cc2CCN1C)OCO3, which “activity change, negative = cytotoxicity” value is on record?
Answer: Its value is 0.57%.

Question: Which “activity change, negative = cytotoxicity” value does the source give for CN/C(=N\[N+](=O)[O-])NCc1cnc(Cl)s1 here?
Answer: The value was 0.994%.

Question: Which “activity change, negative = cytotoxicity” value does the source give for CCOP(=O)(Sc1ccccc1)Sc1ccccc1 here?
Answer: Its value is -21.9%.

Question: Which “activity change, negative = cytotoxicity” value does the source give for CCOC(=O)Cc1ccccc1 here?
Answer: The value was 7.66%.

Question: For CNC(=O)Oc1cc(C)cc(C(C)C)c1, which “activity change, negative = cytotoxicity” value is on record?
Answer: Its value is 3.16%.

Question: For O=c1c2ccccc2c(=O)c2c1cc(Cl)c1[nH]c3c([nH]c12)c(Cl)cc1c(=O)c2ccccc2c(=O)c13, which “activity change, negative = cytotoxicity” value is on record?
Answer: The value was -9.39%.
